# The supplement of paper PMC6607015
# Structures can show the parent of a compound that is named as a salt.
# Key:
# Conditions in all cases: compound concentration in added solution (µM; 5 µl added to 20 µl cells): 10; 18 h
# A431 [1] = experiment: LBPA endosome anti-LBPA integrated intensity (sum per cell), Z-score; higher = more LBPA staining
# Summary of the method: (§1)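 Per-cell integrated LBPA or filipin intensity, whole-cell or within LBPA endosomes, is expressed as Z-scores normalised in AcuityXpress. HeLa MZ or A431 cells, 3,500 per well in 20 µl, sat on 5 µl of 10 µM compound solution in duplicate 384-well imaging plates for 18 h. They were then fixed in 4% PFA, stained, imaged in four 20× fields per well and segmented using MetaXpress.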
# HeLa MZ [2] = experiment: as above
# Summary of the method: as §1
# A431 [3] = experiment: whole-cell filipin (free cholesterol) integrated intensity, Z-score; higher = more cholesterol staining
# Summary of the method: as §1
# HeLa MZ [4] = experiment: as above
# Summary of the method: as §1
# A431 [5] = experiment: filipin (cholesterol) integrated intensity within LBPA endosomes, Z-score; higher = more cholesterol in LBPA endosomes
# Summary of the method: as §1
# HeLa MZ [6] = experiment: as above
# Summary of the method: as §1
SMILES,LBPA endosome anti-LBPA integrated intensity (z-score) (A431 [1]),LBPA endosome anti-LBPA integrated intensity (z-score) (HeLa MZ [2]),whole-cell filipin (z-score) (A431 [3]),whole-cell filipin (z-score) (HeLa MZ [4]),filipin (z-score) (A431 [5]),filipin (z-score) (HeLa MZ [6])
CN1CCN(CC(=O)N2c3ccccc3C(=O)Nc3cccnc32)CC1 [Pirenzepine dihydrochloride],-0.619,-0.294,-1.05,-0.725,-0.555,-0.529
C[C@]12CC[C@H]3C(=CCc4cc(O)ccc43)[C@@H]1CCC2=O [Equilin],-0.185,0.864,-0.0277,0.614,-0.251,0.186
CC(=O)Nc1ccc(O)cc1 [Acetaminophen],-0.388,0.0073,-0.156,-0.518,-0.48,-0.412
CC[C@H]1OC(=O)[C@H](C)[C@@H](O[C@H]2C[C@@](C)(OC)[C@@H](O)[C@H](C)O2)[C@H](C)[C@@H](O[C@@H]2O[C@H](C)C[C@H](N(C)C)[C@H]2O)[C@](C)(O)C[C@@H](C)[C@@H]2N[C@@H](COCCOC)O[C@H]([C@H]2C)[C@]1(C)O [Dirithromycin],-0.436,-0.0354,-0.786,-0.252,-0.507,-0.38
CCOC(=O)C1=C(COCCN)NC(C)=C(C(=O)OC)C1c1ccccc1Cl (configuration not stated) [Amlodipine],1.97,0.223,0.774,0.736,2.32,1.8
CC1(C)S[C@@H]2[C@H](NC(=O)[C@H](N)c3ccccc3)C(=O)N2[C@H]1C(=O)O [Ampicillin trihydrate],-0.606,-0.403,-0.896,-0.707,-0.569,-0.702
Cc1ncc([N+](=O)[O-])n1CC(C)O (configuration not stated) [Secnidazole],-0.291,-0.288,-0.203,-0.327,-0.374,-0.579
CC(C)(C(=O)c1cccnc1)c1cccnc1 [Metyrapone],-0.435,-0.575,-0.128,-0.599,-0.359,-0.375
CC(C[N+](C)(C)C)OC(N)=O (configuration not stated) [Bethanechol chloride],-0.55,-0.64,-0.316,-0.111,-0.415,-0.495
CCCCCN(CCCCC)C(=O)C(CCC(=O)O)NC(=O)c1ccc(Cl)c(Cl)c1 (configuration not stated) [Lorglumide sodium salt],-0.556,0.0228,-0.478,-0.52,-0.482,-0.502
O=C(Nc1cccc2c(=O)cc(-c3nnn[nH]3)oc12)c1ccc(OCCCCc2ccccc2)cc1 [Pranlukast],-0.507,-1.1,-0.413,-0.657,-0.501,-0.637
N#CC(c1ccc(Cl)cc1)c1c(Cl)cc(-n2ncc(=O)[nH]c2=O)cc1Cl (configuration not stated) [Diclazuril],-0.281,0.505,0.197,0.559,-0.215,-0.204
CC1=C(/C=C/C(C)=C/C=C/C(C)=C\C(=O)O)C(C)(C)CCC1 [Isotretinoin],-0.383,-0.562,-0.622,-0.961,-0.488,-0.54
Cc1ccccc1OCC(O)CO (configuration not stated) [Mephenesin],-0.324,0.139,-0.27,0.183,-0.409,-0.223
CCC(=O)OCC(=O)[C@@]1(OC(=O)CC)[C@H](C)C[C@H]2[C@H]3[C@H]([C@@H](O)C[C@@]21C)[C@@]1(C)C=CC(=O)C=C1C[C@H]3Cl [Alclometasone dipropionate],-0.24,0.1,-0.316,-0.125,-0.325,-0.277
CCCCC1C(=O)N(c2ccccc2)N(c2ccccc2)C1=O [Phenylbutazone],-0.242,0.571,-0.047,0.231,-0.314,-0.301
CC[N+](CC)(CC(=O)Nc1c(C)cccc1C)Cc1ccccc1 [Denatonium benzoate],-0.32,-0.985,-0.241,-0.0671,-0.379,-0.548
NC(=O)c1ccc[n+]([C@@H]2O[C@H](COP(=O)([O-])OP(=O)(O)OC[C@H]3O[C@@H](n4cnc5c(N)ncnc54)[C@H](O)[C@@H]3O)[C@@H](O)[C@H]2O)c1 [Nadide],-0.373,-0.766,-0.714,-0.46,-0.413,-0.768
Nc1ccc(/N=N/c2ccccc2)c(N)n1 [Phenazopyridine hydrochloride],-0.183,0.466,-0.169,-0.724,-0.32,-0.502
COc1ccc2c(c1)N(C[C@H](C)CN(C)C)c1ccccc1S2 [Methotrimeprazine maleat salt],2.94,1.48,1.03,-0.207,1.82,1.55
CC(CCc1ccccc1)NCC(O)c1ccc(O)c(C(N)=O)c1 (configuration not stated) [Labetalol hydrochloride],0.794,1.06,1,-0.0368,0.489,0.328
CC(C(=O)O)c1ccc(C(=O)c2cccs2)cc1 (configuration not stated) [Suprofen],-0.328,0.404,0.0494,0.84,-0.289,-0.21
Nc1ccccc1S(N)(=O)=O [2-Aminobenzenesulfonamide],-0.461,-0.0157,-0.474,-0.217,-0.417,-0.589
C=CC1=C(C(=O)O)N2C(=O)[C@@H](NC(=O)/C(=N\O)c3csc(N)n3)[C@H]2SC1 [Cefdinir],-0.422,-0.414,-0.315,-0.322,-0.385,-0.46

SMILES,LBPA endosome anti-LBPA integrated intensity (z-score) (A431 [1]),LBPA endosome anti-LBPA integrated intensity (z-score) (HeLa MZ [2]),whole-cell filipin (z-score) (A431 [3]),whole-cell filipin (z-score) (HeLa MZ [4]),filipin (z-score) (A431 [5]),filipin (z-score) (HeLa MZ [6])
CN(N=O)C(=O)N[C@@H](C=O)[C@@H](O)[C@H](O)[C@H](O)CO [Streptozotocin],-0.585,-0.52,-0.71,-0.525,-0.474,-0.51
CN1C(C(=O)Nc2ccccn2)=C(O)c2sccc2S1(=O)=O [Tenoxicam],-0.541,-0.303,-0.432,-0.0776,-0.522,-0.391
CC(c1cc2ccccc2s1)N(O)C(N)=O (configuration not stated) [Zileuton],-0.514,-0.465,-0.358,-0.366,-0.391,-0.425
C[C@]12CC[C@@H]3c4ccc(O)cc4CC[C@H]3[C@@H]1CCC2=O [Estrone],-0.124,0.505,-0.166,-0.0664,-0.236,-0.151
CC1(C)S[C@@H]2[C@H](NC(=O)[C@H](C(=O)O)c3ccsc3)C(=O)N2[C@H]1C(=O)O [Ticarcillin sodium],-0.466,-0.401,-0.165,-0.157,-0.403,-0.501
CCc1nn(CCCN2CCN(c3cccc(Cl)c3)CC2)c(=O)n1CCOc1ccccc1 [Nefazodone HCl],0.334,2.39,0.625,0.969,0.483,1.14
COc1ccc([C@@H]2CC(=O)c3c(O)cc(O[C@@H]4O[C@H](CO[C@@H]5O[C@@H](C)[C@H](O)[C@@H](O)[C@H]5O)[C@@H](O)[C@H](O)[C@H]4O)cc3O2)cc1O [Hesperidin],-0.494,-1.29,-0.6,-0.779,-0.447,-0.68
CN(C)CCCN1c2ccccc2Sc2ccccc21 [Promazine hydrochloride],2.06,2.59,1.2,-0.208,1.35,1.31
C[C@H](O)C(=O)Nc1c(I)c(C(=O)NC(CO)CO)c(I)c(C(=O)NC(CO)CO)c1I [Iopamidol],-0.637,-1.5,-0.34,-0.1,-0.494,-0.379
C[C@H]1O[C@H](O[C@H]2[C@H](O)[C@@H](O)[C@@H](O[C@H]3[C@H](O)[C@@H](O)C(O)O[C@@H]3CO)O[C@@H]2CO)[C@H](O)[C@@H](O)[C@@H]1N[C@H]1C=C(CO)[C@@H](O)[C@H](O)[C@H]1O (some centres not stated) [Acarbose],-0.482,-0.645,-0.828,-0.123,-0.508,-0.442
CCCNC(C)C(=O)Nc1ccccc1C (configuration not stated) [Prilocaine hydrochloride],-0.398,-0.0706,-0.685,-0.312,-0.467,-0.406
CCn1cc(C(=O)O)c(=O)c2cnc(N3CCCC3)nc21 [Piromidic acid],-0.472,-0.684,-0.293,0.123,-0.374,-0.418
O=C1NCC2(CCN(CCc3ccccc3)CC2)O1 [Fenspiride hydrochloride],-0.609,-0.156,-1.07,-0.91,-0.575,-0.493
CN[C@@H]1[C@H](O[C@H]2[C@H](O[C@H]3[C@H](O)[C@@H](O)[C@H](N=C(N)N)[C@@H](O)[C@@H]3N=C(N)N)O[C@@H](C)[C@]2(O)C=O)O[C@@H](CO)[C@H](O)[C@H]1O [Streptomycin sulfate],-0.673,-1.38,-0.979,-0.78,-0.577,-0.576
COc1cc(-c2ccc(=O)[nH]n2)ccc1OC(F)F [Zardaverine],-0.319,0.0365,0.286,0.356,-0.298,-0.332
COc1ccc2[nH]c([S+]([O-])Cc3ncc(C)c(OC)c3C)nc2c1 (configuration not stated) [Omeprazole],-0.534,-0.664,-0.421,-0.0929,-0.508,-0.373
c1ccc(-c2ccc(C(c3ccccc3)n3ccnc3)cc2)cc1 (configuration not stated) [Bifonazole],-0.285,0.816,0.345,0.00932,-0.374,-0.192
CN1CCC(=C2c3ccccc3C=Cc3ccccc32)CC1 [Cyproheptadine hydrochloride],2.41,0.629,1.01,-1.18,2.25,0.976
NC(=O)c1ncn([C@@H]2O[C@H](CO)[C@@H](O)[C@H]2O)n1 [Ribavirin],-0.391,-0.778,-0.377,-0.839,-0.376,-0.688
CNC(=C[N+](=O)[O-])NCCSCc1csc(CN(C)C)n1 [Nizatidine],-0.247,-0.223,0.149,-0.639,-0.347,-0.405
CCOc1cc(CC(=O)N[C@@H](CC(C)C)c2ccccc2N2CCCCC2)ccc1C(=O)O [Repaglinide],-0.598,-1.05,0.149,0.153,-0.42,-0.591
Cn1c(=O)c2c(ncn2CC(O)CO)n(C)c1=O (configuration not stated) [Diprophylline],-0.55,-0.754,-0.617,-0.852,-0.554,-0.628
C[C@@H]1C[C@H]2[C@@H]3C[C@H](F)C4=CC(=O)C=C[C@]4(C)[C@@]3(Cl)[C@@H](O)C[C@]2(C)[C@H]1C(=O)COC(=O)C(C)(C)C [Clocortolone pivalate],-0.276,-1.1,-0.183,-0.473,-0.253,-0.536
